# Screening data (PubChem BioAssay)
# A selection: hits, their analogues and other compounds. The true share with any hit is near 6.9%.
# CSC inhib: cancer stem cell inhibition; hit rate 1.1% among 300,000; cancer stem cell-like cells viability, luminescence; AID 2717; inhibition, % at 7.5 µM; in the data active = inhibition above about 75%; tested in HMLE shEcad cells
# Mdm2-MdmX inh: human Mdm2/MdmX binding inhibition; O15151+Q00987; hit rate 3% among 330,000; SaOS-2 split-luciferase Mdm2/MdmX complementation, luminescence; inhibition, % at 8 µM;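 active = inhibition of at least 50% at 8 µM in the primary screen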
# Target sequence (O15151 whole entry, looked up): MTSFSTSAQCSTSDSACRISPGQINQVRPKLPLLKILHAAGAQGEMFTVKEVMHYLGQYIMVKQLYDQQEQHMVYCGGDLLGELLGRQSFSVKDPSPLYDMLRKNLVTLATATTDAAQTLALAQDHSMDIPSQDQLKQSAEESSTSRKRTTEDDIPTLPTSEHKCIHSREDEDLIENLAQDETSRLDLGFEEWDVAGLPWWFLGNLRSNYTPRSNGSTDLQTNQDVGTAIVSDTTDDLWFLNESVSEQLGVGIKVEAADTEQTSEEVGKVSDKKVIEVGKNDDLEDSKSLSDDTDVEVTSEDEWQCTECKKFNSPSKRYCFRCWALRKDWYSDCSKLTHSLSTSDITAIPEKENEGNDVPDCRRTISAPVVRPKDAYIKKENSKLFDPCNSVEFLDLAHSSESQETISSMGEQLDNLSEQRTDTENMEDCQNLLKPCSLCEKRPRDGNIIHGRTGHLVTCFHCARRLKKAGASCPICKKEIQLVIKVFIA
# Target sequence (Q00987 whole entry, looked up): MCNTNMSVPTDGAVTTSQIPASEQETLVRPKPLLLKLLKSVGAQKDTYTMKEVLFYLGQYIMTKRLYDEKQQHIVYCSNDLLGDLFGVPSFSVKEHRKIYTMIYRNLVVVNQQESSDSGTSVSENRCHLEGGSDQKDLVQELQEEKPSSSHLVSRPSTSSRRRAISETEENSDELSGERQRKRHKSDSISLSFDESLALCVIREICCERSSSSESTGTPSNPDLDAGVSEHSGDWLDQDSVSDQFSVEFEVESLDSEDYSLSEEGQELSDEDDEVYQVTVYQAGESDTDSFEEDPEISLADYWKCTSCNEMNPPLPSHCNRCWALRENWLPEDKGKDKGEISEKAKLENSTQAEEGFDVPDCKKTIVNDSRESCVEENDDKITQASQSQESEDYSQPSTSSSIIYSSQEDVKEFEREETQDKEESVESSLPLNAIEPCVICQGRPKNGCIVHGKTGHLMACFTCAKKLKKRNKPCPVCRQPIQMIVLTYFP
# SKKanGAS inh: blocks kanamycin growth of S. pyogenes SKKanGAS strain. BacTiter-Glo, 6 h. inhibition, % at 7.5 µM. hit rate 1.3% among 300,000. AID 1662;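 active = mean replicate score, as percent of positive control median, at least 50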;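 note: strain carries kanamycin resistance gene driven by streptokinase promoter and grows in 40 µg/ml kanamycin; loss of luminescence reflects streptokinase promoter inhibition or plain growth inhibition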
# GRIN3A LBD mod: NR3A (human) ligand-binding domain modulation. NR3A LBD differential scanning fluorimetry, Tm shift; 0% = protein alone, 100% = glycine-bound protein. Tm shift relative to glycine control, % at 25 µM. hit rate 2.5% among 340,000. AID 1259313;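 active = melting temperature shift of at least 10% of the positive control shift, at one fixed dose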
# Beta apoptosis: blocks beta cell apoptosis; AID 435005; INS-1E cytokine-induced death, ATP luminescence, 48 h; percent of positive-control rescue, neutral wells zero; hit rate 0.8% among 300,000; protection from apoptosis, % (test concentration not listed);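 active = Every replicate reaches about 75%, or at least half do and their mean reaches it too, limit read from the data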;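 note: higher means more ATP so stronger rescue from cytokine killing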
# MPTP block: blocks calcium-induced mitochondrial swelling; isolated mouse mitochondria, Ca2+ swelling absorbance, 30 min; inhibition, % at 10 µM; hit rate 1.4% among 360,000;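 active = inhibition of 50% or more, scaled per plate between neutral and stimulator controls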
# A number is an active result; i = inactive; ? = inconclusive; nt = no result shown.
SMILES,CSC inhib,Mdm2-MdmX inh,SKKanGAS inh,GRIN3A LBD mod,Beta apoptosis,MPTP block
COCCNc1nc(NCc2cccc(OC)c2OC)c2sccc2n1,nt,nt,nt,nt,nt,i
COc1ccc(OC)c(NC(=O)c2cc3oc4ccccc4c3cc2O)c1,i,i,i,130,i,i
c1ccc2c(c1)[nH]c1c(N3CCCC3)ncnc12,nt,i,i,i,i,i
O=C(NCc1ccccc1F)c1cccc(S(=O)(=O)N2CCCCCC2)c1,nt,i,nt,i,i,i
Cc1c2ccccc2cc(Cc2ccccc2)[n+]1C,i,i,i,i,i,i
Cc1cccnc1CCNCc1c(C(=O)N2C[C@@H](C)O[C@@H](C)C2)nc2ccc(Cl)cn12,i,i,i,i,?,i
COc1ccccc1-c1ccc(Nc2cccc(C(F)(F)F)c2)nn1,i,i,i,i,i,i
O=C(N/N=C/c1cccc([N+](=O)[O-])c1)c1cc(-c2ccc3c4c(cccc24)CC3)n[nH]1,i,i,i,18.3,i,i
CCN(Cc1nc2cc(Cl)ccc2c(=O)[nH]1)C(=O)COc1ccccc1Cc1ccccc1,nt,i,nt,i,nt,i
COC(=O)c1c(-c2ccc(OC)cc2)oc2ccc(-c3cc(OC)c(OC)c(OC)c3)cc12,100,i,i,i,i,i
Cc1ccc(NC(=O)c2sc3ncn(CC(=O)N4CCN(c5ccccn5)CC4)c(=O)c3c2C)cc1,nt,nt,nt,nt,nt,i
COC(=O)c1cc(S(=O)(=O)n2nc(C)c(Br)c2C)c(Cl)cc1Cl,i,i,72,i,i,i
COC(=O)CCSCC(=O)Nc1ccc(C)c(S(=O)(=O)N2CCCCC2)c1,i,i,i,i,i,i
CCN(CC)S(=O)(=O)c1ccc2c(c1)N(CC(=O)NCCN1CCOCC1)C(=O)CO2,nt,i,i,i,nt,i
Cc1nc(C(F)(F)F)ccc1C(=O)N1CCC1(C)C(=O)NS(=O)(=O)c1cccc(F)c1 (configuration not stated),nt,nt,nt,nt,nt,i
CC(C)(C)c1ccc(C(=O)NCCC(=O)Nc2ccc3c(c2)OCCO3)cc1,nt,i,nt,i,nt,i
Cc1occc1C(=O)N/N=C/c1ccc(OCc2ccccc2)cc1,i,i,i,35,i,i
COc1ccc(/C=C/C(=O)NC(=S)NNC(=O)[C@H]2C[C@@H]2c2ccccc2)cc1OC,i,i,63.2,i,i,i
CC(=O)c1ccc(S(=O)(=O)N2CCC(NC(=O)Nc3cccc(F)c3)CC2)cc1,i,i,i,i,i,i
COc1ccc(NS(=O)(=O)c2cccc(C(=O)NCC3(N(C)C)CCCCC3)c2)cc1,i,i,i,i,i,i
COc1ccc(C)cc1S(=O)(=O)N(CC(=O)Nc1cccc([N+](=O)[O-])c1)c1ccc(C)c(C)c1,i,i,i,32.7,i,i
Oc1ccccc1C1NN=C(c2ccccc2)S1 (configuration not stated),i,i,i,18.8,nt,i
COc1ccccc1OCCNC(=O)c1cccc(S(=O)(=O)NCc2ccccc2)c1,i,i,nt,i,i,i
CCN(CC)C(=O)C1=C(C)N(CCCOC)C(=O)C(CC(=O)NCCN2CCOCC2)C1 (configuration not stated),nt,nt,nt,nt,nt,i
CC(C)(C)c1ccc(S(=O)(=O)NCCN2CCOCC2)cc1,nt,nt,nt,nt,nt,i
SMILES,CSC inhib,Mdm2-MdmX inh,SKKanGAS inh,GRIN3A LBD mod,Beta apoptosis,MPTP block
Cc1ccc(-c2nnn3c2nc(NCCc2ccc(S(N)(=O)=O)cc2)c2ccccc23)cc1,i,i,i,86,i,i
Cc1ccc(S(N)(=O)=O)cc1NC(=O)C(c1ccccc1)c1ccccc1,i,i,i,i,i,i
CCCCCCn1c(-c2ccco2)nc2oc3cc(OC)ccc3c(=O)c2c1=O,i,i,i,32.7,i,i
O=C(COC(=O)CCc1c[nH]c2ccccc12)Nc1ccc([N+](=O)[O-])cc1,i,i,i,35.2,i,i
CN(C)S(=O)(=O)c1ccc2nnn(OCC(=O)NC34CC5CC(CC(C5)C3)C4)c2c1,i,i,i,12,i,i
NC1=NC2(CCCCC2)N(c2ccc(F)cc2)C(N)=N1,i,i,i,20,i,i
Nc1nc(-c2ccc3c(c2)OCCO3)c(CC(=O)O)s1,i,i,i,i,i,i
O=C(NCCC1=CCCCC1)C(=O)NCC(c1ccco1)N1CCN(c2ccc(F)cc2)CC1 (configuration not stated),i,i,i,10,i,i
CC(=O)N1CCc2cc(S(=O)(=O)N3CCc4ccccc43)ccc21,i,i,52,i,nt,i
O=C1CCN(Cc2ccc(Br)cc2)CCN1[C@H](CO)Cc1ccccc1,i,i,i,i,i,i
COc1ccc(NC2CCCN(C(=O)CCc3scnc3C)C2)cc1 (configuration not stated),i,i,i,14,i,i
CCCN(CCC)Cc1c(C(=O)N/N=C/c2ccco2)nnn1-c1nonc1N,i,i,i,i,i,i
Cc1ccc2oc(-c3ccc(NC(=O)c4cccnc4)cc3)nc2c1,nt,i,i,35,86,i
Cc1ccc(-c2c[n+]3c(n2-c2ccccc2)CCC3)cc1,i,i,i,i,100,i
COc1ccc(NS(=O)(=O)c2cccc(C(=O)N/N=C(\C)c3ccncc3)c2)cc1,i,i,i,i,i,i
O=S(=O)(c1ccc(Cl)cc1)N1CCC(N2CCOCC2)CC1,i,i,i,i,i,i
C/C(=N\Nc1nncc2ccccc12)c1ccc(O)cc1,i,i,i,i,i,i
COc1cc(OC)c(NC(=O)c2sc3ncn(CC(=O)N4CCN(c5ccccn5)CC4)c(=O)c3c2C)cc1Cl,i,i,50,i,i,i
O=C(N/N=C/c1ccccc1[N+](=O)[O-])c1ccc2nc[nH]c2c1,i,i,i,i,i,i
Nn1cnc2c(c1=O)C1(CCCCC1)Cc1ccccc1-2,i,i,i,i,nt,i
CC(Cc1ccccc1)N1CCCC1=O (configuration not stated),nt,nt,nt,i,nt,i
Cn1nc(C(=O)N2CCN(S(=O)(=O)c3ccccc3)CC2)c2ccccc2c1=O,i,i,i,12,i,i
COc1ccc(/C=C/c2ccc(=O)n(Cc3ccccc3)n2)cc1,i,i,i,15.5,nt,i
COc1ccc(/C=C2\SC(=S)NC2=O)cc1OS(=O)(=O)c1ccc(NC(C)=O)cc1,nt,nt,i,18,nt,i
Cc1cc(NC(=S)N(Cc2cccc(Br)c2)CC2CCC(C(=O)O)CC2)ccc1Cl (configuration not stated),nt,nt,i,i,nt,i
O/N=C/c1cc(Cl)ccc1OCc1cccc2ccccc12,i,i,79.5,nt,i,nt
